# Results: PubChem BioAssay (Tox21)
# Values without a mark were called inactive. Unless noted, the call rests on the fitted dose curve; in most records, active means well fitted inhibition curve with a large enough effect in the repeat runs (not every such curve was filed as active); inconclusive means weak or mixed curves; inactive means flat fitted curve, though single readings scatter. Inconclusive results are not listed.
# Target: Thyrotropin-releasing hormone receptor (Homo sapiens) (UniProt P34981)
# Sequence (P34981 whole entry, looked up): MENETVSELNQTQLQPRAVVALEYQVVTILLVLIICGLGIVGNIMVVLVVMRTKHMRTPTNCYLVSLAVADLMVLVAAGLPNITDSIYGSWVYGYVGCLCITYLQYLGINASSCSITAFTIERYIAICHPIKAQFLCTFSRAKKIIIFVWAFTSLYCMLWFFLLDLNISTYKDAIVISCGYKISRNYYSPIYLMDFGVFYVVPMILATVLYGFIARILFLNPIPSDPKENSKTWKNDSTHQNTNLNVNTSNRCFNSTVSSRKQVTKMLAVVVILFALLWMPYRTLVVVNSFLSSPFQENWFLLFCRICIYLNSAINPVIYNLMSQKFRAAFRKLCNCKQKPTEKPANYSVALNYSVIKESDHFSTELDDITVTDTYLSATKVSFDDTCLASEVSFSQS
# Test: qHTS assay to identify small molecule antagonists of the thyrotropin-releasing hormone receptor (TRHR) signaling pathway (AID 1346877)
# Details: TRHR-HEK293, TRH-induced calcium fluorescence, antagonist mode; series mostly up to 51.3 µM; activity, negative = inhibition: at the top concentration
# Summary of the method: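 Cells (TRHR-HEK293) are plated and kept 18 h at 37 °C/5% CO2. A calcium-sensitive dye is added for 2 h, compound follows for 5 min at room temperature, and TRH is then given at 1 nM final.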
# On the % scale 0 is the no-effect control and ±100 the full control effect.
row,Structure (SMILES),"activity, negative = inhibition"
1,NCCNC(=O)c1ccc(Cl)cn1,-2.67% [at 23.6 µM]
2,CC1CCN(CCCC(=O)c2ccc(F)cc2)CC1,3.57% [at 23.6 µM]
3,OCCN1C[C@H](O)[C@@H](O)[C@H](O)[C@H]1CO,1.44% [at 23.6 µM]
4,CCCCCCC(CCCCCCCCCCC(=O)OCC(COC(C)=O)OC(C)=O)OC(C)=O (stereo unspecified),3.2% [at 23.6 µM]
5,NC(=O)CCCCC1CCSS1 (stereo unspecified),-3.57% [at 23.6 µM]
6,COc1cc(O)cc(O)c1,2.43% [at 23.6 µM]
7,C#CC(O)C(CC)CCCC (stereo unspecified),0.22%
8,O=C1OC(=O)c2cc([N+](=O)[O-])ccc21,0.0291%
9,COCCOC(=O)CC#N,3.72%
10,c1ccc(CCCc2ccccn2)cc1,-2.6%
11,CNc1ncnc2nc[nH]c12,-0.45%
12,N#CCN(CC#N)CCN(CC#N)CC#N,3.7%
13,Nc1nc2c(ncn2CCC(CO)CO)c(=O)[nH]1,2.65% [at 23.6 µM]
14,CCCCCCCCCCCCI,2.07%
15,CCC(C)OC(=O)N1CCCCC1CCO (stereo unspecified),-5.84%
16,CC(C)(C)C(=O)/C=C/c1ccc(Cl)cc1,0.386%
17,CC(C)(C)N(CCO)CCO,0.8%
18,C=CC(=O)OCCCCCC,1%
19,NS(=O)(=O)c1cc2c(cc1C(F)(F)F)NC(Cc1ccccc1)NS2(=O)=O (stereo unspecified),2.14% [at 23.6 µM]

row,Structure (SMILES),"activity, negative = inhibition"
1,CC1=CC(=O)CCC1,1.49%
2,CCCc1ccc(N)cc1,1.93%
3,COc1cccc(Br)c1,4.47%
4,CC(C)(O)Cc1ccccc1,4.89%
5,CCN(CC)C(=O)c1ccc(O)c(OC)c1,1.09% [at 23.6 µM]
6,CCO[Si](C)(OCC)OCC,2.01%
7,COC(=O)CCCCCCCCC(=O)OC,2.29%
8,CCC(=O)Nc1cccc(N)c1,4.19%
9,Nc1cc(C(Cl)=C(Cl)Cl)c(S(N)(=O)=O)cc1S(N)(=O)=O,2.84% [at 23.6 µM]
10,CCCCCCCCCCCCCCCCCC(=O)OCCCCCCCCCCCCCC(C)C,2.43%
11,NC(=O)c1ncn([C@@H]2O[C@H](CO)[C@@H](O)[C@H]2O)c1N,1.89% [at 23.6 µM]
12,CCCCCCCCCCC1CO1 (stereo unspecified),0.819%
13,NS(=O)(=O)c1cc2c(cc1Cl)NC(CSCc1ccccc1)=NS2(=O)=O,1.01% [at 23.6 µM]
14,CCc1cc(S(=O)(=O)O)c2cc(C(C)C)cccc1-2,0.684% [at 23.6 µM]
15,OCC(O)[C@@H](O)[C@H](O)[C@H](O)CO[C@H]1O[C@H](CO)[C@@H](O)[C@H](O)[C@H]1O (stereo partly specified),8.69%
16,C=CCOCC(O)CS(=O)(=O)O (stereo unspecified),-3.36%
17,CCCCCCCCCCCCCCC,2.84%
18,C=CCOc1nc(OCC=C)nc(OCC=C)n1,5.47%

# Target: Thyrotropin-releasing hormone receptor (Homo sapiens) (UniProt P34981)
# Test: qHTS assay to identify small molecule agonists of the thyrotropin-releasing hormone receptor (TRHR) signaling pathway (AID 1346891; calls by dose curve)
# Details: TRHR-HEK293 calcium fluorescence, agonist mode; series mostly up to 57.6 µM; activation: at the top concentration
# Summary of the method: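 Screening of agonists relied on calcium signalling in HEK293 cells expressing human TRHR: dye loading 2 h at 37 °C preceded compound addition and a 3-min fluorescence time course.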
row,Structure (SMILES),activation
1,NCCNC(=O)c1ccc(Cl)cn1,-0.0899% [at 26.5 µM]
2,CC1CCN(CCCC(=O)c2ccc(F)cc2)CC1,-0.0276% [at 26.5 µM]
3,OCCN1C[C@H](O)[C@@H](O)[C@H](O)[C@H]1CO,0.102% [at 26.5 µM]
4,CCCCCCC(CCCCCCCCCCC(=O)OCC(COC(C)=O)OC(C)=O)OC(C)=O (stereo unspecified),-0.0297% [at 26.5 µM]
5,NC(=O)CCCCC1CCSS1 (stereo unspecified),0.0527% [at 26.5 µM]
6,COc1cc(O)cc(O)c1,0.166% [at 26.5 µM]
7,C#CC(O)C(CC)CCCC (stereo unspecified),0.408%
8,O=C1OC(=O)c2cc([N+](=O)[O-])ccc21,0.0034%
9,COCCOC(=O)CC#N,0.0863%
10,c1ccc(CCCc2ccccn2)cc1,-0.362%
11,CNc1ncnc2nc[nH]c12,0.215%
12,N#CCN(CC#N)CCN(CC#N)CC#N,1.34%
13,Nc1nc2c(ncn2CCC(CO)CO)c(=O)[nH]1,0.0214% [at 26.5 µM]
14,CCCCCCCCCCCCI,0.527%
15,CCC(C)OC(=O)N1CCCCC1CCO (stereo unspecified),-0.393%
16,CC(C)(C)C(=O)/C=C/c1ccc(Cl)cc1,-0.372%
17,CC(C)(C)N(CCO)CCO,0.127%
18,C=CC(=O)OCCCCCC,0.0059%
19,NS(=O)(=O)c1cc2c(cc1C(F)(F)F)NC(Cc1ccccc1)NS2(=O)=O (stereo unspecified),-0.251% [at 26.5 µM]

row,Structure (SMILES),activation
1,CC1=CC(=O)CCC1,0.668%
2,CCCc1ccc(N)cc1,-0.0198%
3,COc1cccc(Br)c1,-0.106%
4,CC(C)(O)Cc1ccccc1,-0.0152%
5,CCN(CC)C(=O)c1ccc(O)c(OC)c1,0.0489% [at 26.5 µM]
6,CCO[Si](C)(OCC)OCC,-1.06%
7,COC(=O)CCCCCCCCC(=O)OC,-0.106%
8,CCC(=O)Nc1cccc(N)c1,0.18%
9,Nc1cc(C(Cl)=C(Cl)Cl)c(S(N)(=O)=O)cc1S(N)(=O)=O,-0.0156% [at 26.5 µM]
10,CCCCCCCCCCCCCCCCCC(=O)OCCCCCCCCCCCCCC(C)C,-0.165%
11,NC(=O)c1ncn([C@@H]2O[C@H](CO)[C@@H](O)[C@H]2O)c1N,0.266% [at 26.5 µM]
12,CCCCCCCCCCC1CO1 (stereo unspecified),-0.541%
13,NS(=O)(=O)c1cc2c(cc1Cl)NC(CSCc1ccccc1)=NS2(=O)=O,-0.257% [at 26.5 µM]
14,CCc1cc(S(=O)(=O)O)c2cc(C(C)C)cccc1-2,0.248% [at 26.5 µM]
15,OCC(O)[C@@H](O)[C@H](O)[C@H](O)CO[C@H]1O[C@H](CO)[C@@H](O)[C@H](O)[C@H]1O (stereo partly specified),-0.0506%
16,C=CCOCC(O)CS(=O)(=O)O (stereo unspecified),1.16%
17,CCCCCCCCCCCCCCC,0.365%
18,C=CCOc1nc(OCC=C)nc(OCC=C)n1,-0.521%

# Tested on: not listed separately
# Test: Human pregnane X receptor (PXR) small molecule agonists, qHTS cell viability counter screen (AID 1346977; active means well fitted cell-killing curve with a large enough effect in the repeat runs; further: nearly all actives have a fitted effect of over 50% in size)
# Details: PXR-Luc HepG2 viability, CellTiter-Fluor, 24 h; series mostly up to 92.4 µM; activity change, negative = cytotoxicity: at the top concentration
# Summary of the method: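 Tox21 qHTS format; PXR-Luc HepG2, 2,000/well, charcoal-stripped FBS 5%. Cpd exposure 24hr. Read: CellTiter-Fluor fluorescence, multiplexed with luciferase.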
row,Structure (SMILES),"activity change, negative = cytotoxicity"
1,NCCNC(=O)c1ccc(Cl)cn1,0.157% [at 42.5 µM]
2,CC1CCN(CCCC(=O)c2ccc(F)cc2)CC1,9.06% [at 42.5 µM]
3,OCCN1C[C@H](O)[C@@H](O)[C@H](O)[C@H]1CO,2.48% [at 42.5 µM]
4,CCCCCCC(CCCCCCCCCCC(=O)OCC(COC(C)=O)OC(C)=O)OC(C)=O (stereo unspecified),7% [at 42.5 µM]
5,NC(=O)CCCCC1CCSS1 (stereo unspecified),2.25% [at 42.5 µM]
6,COc1cc(O)cc(O)c1,10.1% [at 42.5 µM]
7,C#CC(O)C(CC)CCCC (stereo unspecified),1.33%
8,O=C1OC(=O)c2cc([N+](=O)[O-])ccc21,17.1%
9,COCCOC(=O)CC#N,1.44%
10,c1ccc(CCCc2ccccn2)cc1,6.29%
11,CNc1ncnc2nc[nH]c12,-1.28%
12,N#CCN(CC#N)CCN(CC#N)CC#N,9.02%
13,Nc1nc2c(ncn2CCC(CO)CO)c(=O)[nH]1,0.328% [at 42.5 µM]
14,CCCCCCCCCCCCI,2.21%
15,CCC(C)OC(=O)N1CCCCC1CCO (stereo unspecified),-4.94%
16,CC(C)(C)C(=O)/C=C/c1ccc(Cl)cc1,-4%
17,CC(C)(C)N(CCO)CCO,-0.236%
18,C=CC(=O)OCCCCCC,8.78%
19,NS(=O)(=O)c1cc2c(cc1C(F)(F)F)NC(Cc1ccccc1)NS2(=O)=O (stereo unspecified),10.2% [at 42.5 µM]

row,Structure (SMILES),"activity change, negative = cytotoxicity"
1,CC1=CC(=O)CCC1,6.81%
2,CCCc1ccc(N)cc1,3%
3,COc1cccc(Br)c1,-2.89%
4,CC(C)(O)Cc1ccccc1,13.2%
5,CCN(CC)C(=O)c1ccc(O)c(OC)c1,8.22% [at 42.5 µM]
6,CCO[Si](C)(OCC)OCC,14%
7,COC(=O)CCCCCCCCC(=O)OC,4.26%
8,CCC(=O)Nc1cccc(N)c1,7.55%
9,Nc1cc(C(Cl)=C(Cl)Cl)c(S(N)(=O)=O)cc1S(N)(=O)=O,-2.78% [at 42.5 µM]
10,CCCCCCCCCCCCCCCCCC(=O)OCCCCCCCCCCCCCC(C)C,1.33%
11,NC(=O)c1ncn([C@@H]2O[C@H](CO)[C@@H](O)[C@H]2O)c1N,5.83% [at 42.5 µM]
12,CCCCCCCCCCC1CO1 (stereo unspecified),1.74%
13,NS(=O)(=O)c1cc2c(cc1Cl)NC(CSCc1ccccc1)=NS2(=O)=O,0.249% [at 42.5 µM]
14,CCc1cc(S(=O)(=O)O)c2cc(C(C)C)cccc1-2,-7.63% [at 42.5 µM]
15,OCC(O)[C@@H](O)[C@H](O)[C@H](O)CO[C@H]1O[C@H](CO)[C@@H](O)[C@H](O)[C@H]1O (stereo partly specified),5.32%
16,C=CCOCC(O)CS(=O)(=O)O (stereo unspecified),-0.843%
17,CCCCCCCCCCCCCCC,7.45%
18,C=CCOc1nc(OCC=C)nc(OCC=C)n1,7.68%
